Most compounds without a hit are left out; they make up all but 13% or so of the library.
GBA mod: Glucocerebrosidase | purified enzyme, resorufin glucoside fluorescence (screen aimed at inhibitors), 20 min | AID 360, 2006 | actives 1.1% (n = 48,000) | Potency, µM; in the data active means potency below about 15 µM; inconclusive means mostly about 16 µM to 33 µM;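 further: potency means the concentration at half of the fitted maximal effect; the screen sought inhibitors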
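Wild-type enzyme at 0.2 nM final in 50mM citric acid/KH2PO4, 10mM sodium taurocholate, 0.01% tween-20, pH 5.9, with resorufin beta-D-glucopyranoside at 30 uM final. Compounds titrated, 20 min at RT, red fluorescence read; AC50 from titration.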
AID923: qHTS Assay for Allosteric/Competitive Inhibitors of Caspase-1: Spectroscopic Profiling in AFC Spectral Region; actives 1.1% (n = 75,000); compound fluorescence, AFC spectral region (405/520 nm); AID 923, 2007; Potency, µM (series often up to 57.5 µM), for the others: top-dose fluorescence increase, hits mostly activators; further: potency means the concentration at half of the fitted maximal effect; 0% is about no effect
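Titrations up to 57 uM read every 20 sec for 3 min (405/520 nm) with 50 nM caspase 1 and 5 uM Ac-WEHD-AFC, pH 7.5 HEPES buffer. Fluorescence-vs-time intercept gave baseline, scaled against on-plate AFC standard.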
4MU fluor: qHTS Assay for Spectroscopic Profiling in 4-MU Spectral Region | actives 11% (n = 59,000) | AID 589, 2007 | max dye-equivalent concentration, M | compound autofluorescence, 340/450 nm, 4-MU equivalents; active compounds read high; in the data active means max dye-equivalent concentration above about 10 nM; inconclusive means mostly about 1.1 nM to 9.6 nM
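Intrinsic fluorescence at 340/450 nm (ex/em) was read after 15 min at room temperature in pH 8.0, 100 mM Tris. Each compound concentration expressed as 4-MU-equivalent concentration from a six-point 4-MU standard series on each plate.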
A350 fluor: qHTS Assay for Spectroscopic Profiling in A350 Spectral Region; Compound autofluorescence, 340/450 nm, Alexa 350 dye-equivalents; active compounds read high; max dye-equivalent concentration, M; actives 11% (n = 59,000); in the data active means max dye-equivalent concentration above about 10 nM; inconclusive means mostly about 1.1 nM to 9.6 nM
HADH2 inh: qHTS Assay for Inhibitors of HADH2 (Hydroxyacyl-Coenzyme A Dehydrogenase, Type II) | Potency, µM (doses to about 57.1 µM), for the others: at the top dose activity change, negative = inhibition, most hits filed as inhibitors | actives 3.4% (n = 73,000) | AID 886, 2007 | 3-hydroxyacyl-CoA dehydrogenase type-2 (Homo sapiens), Q99714 | recombinant HADH2, NADH fluorescence, beta-hydroxybutyryl-CoA; further: potency means the concentration at half of the fitted maximal effect; on the % scale 0 is the no-effect control and ±100 the full control effect; nearly all actives have a fitted effect of over 60% in size
Target sequence (Q99714 whole entry, looked up, one chain of several): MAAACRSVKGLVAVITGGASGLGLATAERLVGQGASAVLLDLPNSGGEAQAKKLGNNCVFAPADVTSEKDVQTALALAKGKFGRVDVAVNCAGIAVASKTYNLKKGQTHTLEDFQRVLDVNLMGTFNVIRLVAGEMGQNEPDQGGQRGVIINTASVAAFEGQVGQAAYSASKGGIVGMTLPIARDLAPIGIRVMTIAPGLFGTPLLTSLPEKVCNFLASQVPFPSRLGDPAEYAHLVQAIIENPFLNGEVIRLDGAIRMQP
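E. coli-expressed His-tagged HADH2 tested at 20 nM in alkaline Tris buffer (pH 9.0); oxidation of 90 uM beta-hydroxybutyryl-CoA with 1 mM NAD+ tracked fluorimetrically for 4 min.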
HSD17B inh: qHTS Assay for Inhibitors of HSD17B4, hydroxysteroid (17-beta) dehydrogenase 4. actives 7.6% (n = 75,000). Potency, µM (titrated, usually from 57.1 µM), for inactives: top-dose activity change, negative = inhibition, most hits filed as inhibitors. AID 893, 2007. 3-hydroxyacyl-CoA dehydrogenase type-2 (Homo sapiens), Q99714. recombinant HSD17B10, NADH fluorescence kinetic;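 further: the protocol describes HADH2 (HSD17B10) and not the HSD17B4 of the title; potency means the concentration at half of the fitted maximal effect; on the % scale 0 is the no-effect control and ±100 the full control effect; nearly all actives have a fitted effect of over 70% in size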
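His-tagged E. coli-expressed HADH2 at 20 nM in 100 mM Tris-HCl pH 9.0 with 0.01 % Tween-20, preincubated 15 min with compound at room temperature. Reaction with 1 mM NAD+ and 90 uM beta-hydroxybutyryl coenzyme A; NADH fluorescence (360/450 nm) read kinetically over 4 min, last minus first point.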
Active calls of the source: *; i = inactive; ? = inconclusive; · = not tested or not shown; ! = not active in a repeat; [ ] = remark or other dose. Unless noted, the call rests on the fitted dose curve; in most records, active means well fitted curve in the direction sought with a large enough effect; inconclusive means small, poorly fitted or top-dose-only effect, or another doubt; inactive means no such curve, though single readings can be large; an effect the other way counts as inactive or inconclusive.

SMILES	GBA mod	AID923	4MU fluor	A350 fluor	HADH2 inh	HSD17B inh
COc1nc(NCc2cccnc2)nc(OC)n1	·	-1%	·	·	9%	-4%
O[C@H](COc1ccccc1)CN1CCCCC1	·	3%[11.5 µM]	i	i	3%[11.4 µM]	6%[11.4 µM]
Cc1ccc2cc(C#N)c(NCc3ccco3)nc2c1	12*	15%	2.2e-07M*	1.7e-07M*	-1%	32µM*
COc1ccc(-c2cc(C(=O)N3CCN(c4ccccn4)CC3)c3ccccc3n2)cc1	>77	4%	1e-08M*	?	-17%	?
COC(=O)c1sc2ccccc2c1C(=O)OC	>77	3%	i	i	-1%	-14%
O=C1NC(=S)SC1=C1CCCCCC1	>77	-2%	i	?	25µM*	?
Cc1cc2ccc(=O)oc2cc1OC[C@@H](O)C(C)(C)O	·	-1%	4.5e-06M*	4.8e-06M*	1.3µM*	13µM*
CCCCOc1ncnc2c1[nH]c1ccccc12	>77	1%	i	?	19%	7.9µM*
COC(=O)C/C=C\[C@@H](C)[C@@H]1C=C[C@H](OC(C)=O)[C@H](COC(C)=O)O1	·	0%[11.5 µM]	·	·	-7%[11.4 µM]	0%[11.4 µM]
CC(=O)O[C@H]1CC[C@]2(C)C(=CC[C@H]3[C@H]4C[C@H]5O[C@]6(CC[C@H](C)CN6)[C@H](C)[C@@H]5[C@]4(C)CC[C@@H]32)C1	·	-1%[11.5 µM]	i	i	10%[11.4 µM]	4%[11.4 µM]
COc1cc(/C=C/c2ccccc2)oc(=O)c1	·	2%	·	·	-6%	-2%
CCc1nc(OCCN(CC)CC)c2oc3ccccc3c2n1	>77	-3%	i	i	2%	6%
CCN(CC)S(=O)(=O)c1ccc(S(=O)(=O)Nc2cc3c(cc2C(C)=O)OCO3)cc1	15*	-1%	1.9e-08M*	3.5e-08M*	49%	-2%
CCCCN(c1ccccc1)c1ncnc2c1cnn2C	·	2%[11.5 µM]	i	i	2%[11.4 µM]	10%[11.4 µM]
COC(=O)CC1C2(C)CC34OC5(C)O[C@@]6(C7/C(=C(/OC)C(C)C)C(=O)OC(c8ccoc8)[C@@]7(C)C(OC(=O)C(C)C)C(OC)[C@]6(O5)[C@@]13C)C(OC)[C@]4(OC)C2OC(C)=O (stereo partly drawn)	·	2%	·	·	·	4%
Fc1ccc([C@H]2CCNC[C@H]2COc2ccc3c(c2)OCO3)cc1	·	0%	·	·	10%	?
O=C(O)C(Oc1ccc2c3c(c(=O)oc2c1)CCC3)c1ccccc1 (stereo not drawn)	>77	-1%	9.3e-08M*	1.1e-07M*	-24%	25µM*
COc1ccc(CCNC(=O)CN(c2ccccc2OC)S(C)(=O)=O)cc1OC	·	0%	·	·	7%[11.4 µM]	1%
CCOc1nc(-c2ccc(C)cc2)ccc1-c1noc(COC)n1	>77	1%	1e-08M*	1.4e-08M*	?	32µM*
CCOc1ccc(C(=O)Nc2cccc(-c3nc4cccnc4o3)c2)cc1Cl	>77	2%	1.3e-08M*	1.6e-08M*	2%	-2%
Cc1nc2c(c(=O)n1CCC(C)C)c1nc3ccccc3nc1n2Cc1ccc2c(c1)OCO2	>77	1%	9.5e-08M*	8.7e-08M*	2%	6%
CCN1C(=O)C2C(c3ccc(O)c(OC)c3)NC(C)(C(=O)OC)C2C1=O (stereo not drawn)	>77	-3%	1.4e-08M*	2.1e-08M*	2%	-2%
Nc1c(C(=O)c2ccccc2)oc2ccc(Br)cc12	>77	13%	1.3e-08M*	1.3e-08M*	11%	7%
O=S(=O)(NCc1ccc2c(c1)OCO2)c1ccc2c(c1)oc1ccccc12	>77	0%	1.1e-08M*	1.1e-08M*	-21%	-5%
CCOCCCn1c(C)nc2c(c1=O)c1nc3ccccc3nc1n2-c1ccc(C)cc1	>77	-1%	1.9e-07M*	2.5e-07M*	50%	4%
SMILES	GBA mod	AID923	4MU fluor	A350 fluor	HADH2 inh	HSD17B inh
COc1ccc(C2CC(=O)C3=C(C2)Nc2ncnn2C3c2ccccc2)cc1 (stereo not drawn)	>77	0%	9.8e-08M*	8e-08M*	32µM*	32µM*
O=c1c(-c2cccc(F)c2)nc2cncnc2n1Cc1ccc(F)cc1	·	4%	i	i	-6%	-8%
O=C(Nc1ccccc1)N(CCCN1CCOCC1)Cc1ccccc1F	·	0%	?	?	9%	2%
CCN(CC)C(=O)c1cc2cc(Br)ccc2oc1=O	>77	0%	i	i	1%	-4%
N#Cc1nc(-c2ccco2)oc1NCCCN1CCOCC1	·	1%	?	?	32µM*	25µM*
CC(=O)NC1=NC(=O)/C(=C/N2CCOCC2)S1	>77	4%	5.6e-08M*	5.5e-08M*	-22%	-11%
COC(=O)C/C=C\[C@@H](C)[C@@H](/C=N\OC[C@@H](C)[C@H](OCc1ccccc1)C(C)C)NS(=O)(=O)c1ccc(C)cc1	·	0%[11.5 µM]	·	·	-4%[11.4 µM]	-1%[11.4 µM]
OC[C@H]1O[C@@H](OC[C@H]2O[C@@H](O)[C@H](O)[C@@H](O)[C@@H]2O)[C@H](O)[C@@H](O)[C@@H]1O	·	0%	·	·	·	-2%
CC(C)C[C@@H](CC(=O)N[C@@H](CCCN)CC(=O)N[C@@H]1CCNC[C@H]1C(=O)N[C@H](CC(=O)N[C@@H](CCC(=O)O)CC(=O)O)Cc1c[nH]c2ccccc12)NC(=O)[C@@H]1CNCC[C@H]1N	·	·	·	·	-10%	·
O=C1CCCC/C1=C\Nc1ccccc1C(=O)O	>77	1%	4.4e-08M*	5.2e-08M*	?	32µM*
Cc1ccc2c(c1)N(CC(=O)NCC1COc3ccccc3O1)C(=O)CO2 (stereo not drawn)	·	1%	·	·	4%	4%
CC(=O)[C@@H]1CC[C@@H]2[C@@H]3CCC4=CC(=O)CC[C@@]4(C)[C@H]3CC[C@]21C	·	-3%[25.7 µM]	2.3e-08M*!	2.7e-08M*!	-1%[25.6 µM]	7%[25.6 µM]
Clc1ccc2nc(NC3=NCN(CCN4CCOCC4)CN3)nc(-c3ccccc3)c2c1	>77	1%	2.9e-08M*	3.7e-08M*	6%	-15%
CCN(C(=O)c1cc2cc(OC)ccc2oc1=O)c1ccccc1	>77	2%	1.2e-08M*	1.2e-08M*	-3%	-12%
CCc1nc(N(CC)CC)c2oc3ccccc3c2n1	>77	0%	2.5e-08M*	3.5e-08M*	1%	-6%
C/C(Cl)=C\Cn1c(NCCCn2ccnc2)nc2c1c(=O)n(C)c(=O)n2C	>77	1%	1.2e-08M*	1.7e-08M*	11%	13%
CN=c1nc(-c2ccccc2)n(-c2ccccc2)s1	·	-3%	i	i	0.25µM*	6.3µM*
O=C1C(Cl)=C(Nc2ccccc2O)C(=O)N1c1ccccc1	?	0%	i	i	1µM*	-14%
Nc1c(OCC(=O)O)ccc2cc(S(=O)(=O)O)ccc12	·	-2%[11.5 µM]	?	?	-7%[11.4 µM]	-8%[11.4 µM]
O=[N+]([O-])c1cccc(/C=N\Nc2ccc3ccccc3n2)c1O	·	-1%[11.5 µM]	i	i	2%[11.4 µM]	-1%[11.4 µM]
Cc1ccc(C2SCC(=O)N2Cc2cn3ccsc3n2)o1 (stereo not drawn)	>77	1%	1.5e-08M*	1.9e-08M*	-26%	-11%
O=C1c2ccccc2C(=O)N1CCCc1nc2ccccc2c(=O)n1-c1cccnc1	·	1%	·	·	4%	-7%

Screening results (PubChem BioAssay)
